Data from PubChem BioAssay (NCATS).
Several values for one entry are separate records, joined by “and”; a condition that tells them apart may be missing. Identical values can stand only once. Results filed as inconclusive are left out. Activity calls are given as the source filed them. Unless noted, calls come from the whole dose curve; as a rule, active = well fitted curve in the direction sought with a large enough effect; inconclusive = small, poorly fitted or top-dose-only effect, or another doubt; inactive = no such curve, though single readings can be large; an effect the other way counts as inactive or inconclusive.

Columns and labels:
UISO = experiment: qHTS assay to identify novel small-molecules to repurpose for Merkel cell carcinoma treatment (AID 1296009); details: MCC and control cell lines, CellTiter-Glo viability, 72 h; series mostly up to 46 µM; note: % is set by controls: 0 for no effect and ±100 for the full control effect; nearly all actives have a fitted effect of over 60% in size
Outline: (§1)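 qHTS format: cells treated with library compounds in DMSO across 8 (NPC) or 11 (MIPE) concentrations. Readout after 72 hr at 37 degree celsius was CellTiter-Glo luminescence.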

WaGa = experiment: as above; details: MCC and control cell lines, CellTiter-Glo viability, 72 h; series mostly up to 46 µM
Outline: as §1

C33A = experiment: Primary qHTS to identify gynecologic anti-cancer compounds using libraries of approved drugs and bioactive compounds (AID 1345084); details: Gynecologic cancer cell panel viability, ATPlite luminescence, 48 h; series mostly up to 57.5 µM; note: % is set by controls: 0 for no effect and ±100 for the full control effect; nearly all actives have a fitted effect of over 55% in size
Outline: (§2)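 48 h compound exposure at 37 C, 5% CO2; five-point qHTS. ATPlite luminescence readout of cell ATP.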

CAOV3 = experiment: as above; details: Gynecologic cancer cell panel viability, ATPlite luminescence, 48 h; series mostly up to 57.5 µM
Outline: as §2

CASKI = experiment: as above; details: Gynecologic cancer cell panel viability, ATPlite luminescence, 48 h; series mostly up to 57.5 µM
Outline: as §2

Es-2 = experiment: as above; details: Gynecologic cancer cell panel viability, ATPlite luminescence, 48 h; series mostly up to 57.5 µM
Outline: as §2

HeLa = experiment: as above; details: Gynecologic cancer cell panel viability, ATPlite luminescence, 48 h; series mostly up to 57.5 µM
Outline: as §2

Hek293T = experiment: as above; details: Gynecologic cancer cell panel viability, ATPlite luminescence, 48 h, control line for the selectivity index; series mostly up to 57.5 µM
Outline: as §2

JEG-3 = experiment: as above; details: Gynecologic cancer cell panel viability, ATPlite luminescence, 48 h; series mostly up to 57.5 µM
Outline: as §2

OV90 = experiment: as above; details: Gynecologic cancer cell panel viability, ATPlite luminescence, 48 h; series mostly up to 57.5 µM
Outline: as §2

PA-1 = experiment: as above; details: Gynecologic cancer cell panel viability, ATPlite luminescence, 48 h; series mostly up to 57.5 µM
Outline: as §2

Tov-21-G = experiment: as above; details: Gynecologic cancer cell panel viability, ATPlite luminescence, 48 h; series mostly up to 57.5 µM
Outline: as §2

Tov112D = experiment: as above; details: Gynecologic cancer cell panel viability, ATPlite luminescence, 48 h; series mostly up to 57.5 µM
Outline: as §2

[1] = Drug repurposing screens with cells derived from glioblastoma tumor samples (AID 1345199); details: GBM patient neurospheres viability, ATP luminescence, 48 h; note: nearly all actives have a fitted effect of over 40% in size; note: potency is the fitted concentration of half-maximal effect; for activity, negative = cell killing: % is set by controls: 0 for no effect and ±100 for the full control effect
Outline: (§3)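 Four patient lines of CD133+ GBM neurospheres were screened at several concentrations; hits were retested in those lines plus three slower-growing GBM lines, using 48-hour treatment and ATP-based viability.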

astro = experiment: as above; details: viability, ATP luminescence, 48 h; series mostly up to 45.9 µM
Outline: as §3

SKOV3 = experiment: Primary qHTS to identify gynecologic anti-cancer compounds using libraries of approved drugs and bioactive compounds (AID 1345084); details: Gynecologic cancer cell panel viability, ATPlite luminescence, 48 h; series mostly up to 57.5 µM; note: % is set by controls: 0 for no effect and ±100 for the full control effect; nearly all actives have a fitted effect of over 55% in size
Outline: as §2

[2] = molecular target: Nuclear receptor subfamily 1 group I member 2 (Rattus norvegicus) (UniProt Q9R1A7); experiment: qHTS assay for small molecule activators of the rat pregnane X receptor (rPXR) signaling pathway (AID 651751; call rule not given here; note: 0% is about no effect); details: rPXR reporter cells, luciferase (One-Glo), 24 h
Chain of Nuclear receptor subfamily 1 group I member 2 (Rattus norvegicus) (Q9R1A7 whole entry, looked up): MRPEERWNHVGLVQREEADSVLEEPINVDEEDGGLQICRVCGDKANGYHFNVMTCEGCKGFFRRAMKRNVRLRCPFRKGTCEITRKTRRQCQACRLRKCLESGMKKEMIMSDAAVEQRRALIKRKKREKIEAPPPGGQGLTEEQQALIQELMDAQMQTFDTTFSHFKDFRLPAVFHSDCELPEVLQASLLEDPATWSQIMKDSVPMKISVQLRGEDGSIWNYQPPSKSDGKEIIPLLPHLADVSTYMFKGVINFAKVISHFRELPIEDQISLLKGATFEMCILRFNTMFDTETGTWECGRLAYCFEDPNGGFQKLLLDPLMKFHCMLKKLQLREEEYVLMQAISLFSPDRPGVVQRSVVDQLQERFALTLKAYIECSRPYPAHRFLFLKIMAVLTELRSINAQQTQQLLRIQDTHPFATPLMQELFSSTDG

[3] = qHTS assay for small molecule activators of the human pregnane X receptor (PXR) signaling pathway (AID 720659; call rule not given here; note: 0% is about no effect)
[4] = at 45.9 µM (top of the series), tumour line B
[5] = at 45.9 µM (top of the series), tumour line D
[6] = at 46 µM (top of the series), tumour line A
[7] = at 46.1 µM (top of the series), tumour line C
[8] = at 20 µM (top of the series), tumour line C
[9] = at 21.2 µM (top of the series), tumour line B
[10] = at 21.2 µM (top of the series), tumour line D
[11] = at 21.3 µM (top of the series), tumour line A

CCCCCOC(=O)Nc1nc(=O)n([C@@H]2O[C@H](C)[C@@H](O)[C@H]2O)cc1F
inactive: outcome (UISO) | outcome (WaGa) | outcome (C33A) | outcome (CAOV3) | outcome (CASKI) | outcome (Es-2) | outcome (HeLa) | outcome (Hek293T) | outcome (JEG-3) | Potency (OV90) | outcome (PA-1) | outcome (Tov-21-G) | outcome (Tov112D) | activity, negative = cell killing [1, 4] 3.4% | activity, negative = cell killing [1, 5] -3.99% | activity, negative = cell killing [1, 6] -16.9% | activity, negative = cell killing [1, 7] 7.27% | outcome (astro)

CC[N+](CC)(CC(=O)Nc1c(C)cccc1C)Cc1ccccc1
inactive: outcome (UISO) | outcome (WaGa) | outcome (C33A) | outcome (CAOV3) | outcome (CASKI) | outcome (Es-2) | outcome (HeLa) | outcome (Hek293T) | outcome (JEG-3) | Potency (OV90) | outcome (PA-1) | outcome (SKOV3) | outcome (Tov-21-G) | outcome (Tov112D) | activity, negative = cell killing [1, 4] -20.4% | activity, negative = cell killing [1, 5] -18.5% | activity, negative = cell killing [1, 7] -28% | max response [2] 0.531% | outcome [3]

NCC1CCC(C(=O)Oc2ccc(CCC(=O)O)cc2)CC1 (stereo unspecified)
inactive: outcome (UISO) | outcome (WaGa) | outcome (C33A) | outcome (CAOV3) | outcome (CASKI) | outcome (Es-2) | outcome (HeLa) | outcome (Hek293T) | outcome (JEG-3) | Potency (OV90) | outcome (PA-1) | outcome (SKOV3) | outcome (Tov-21-G) | outcome (Tov112D) | activity, negative = cell killing [1, 4] -0.713% | activity, negative = cell killing [1, 5] -15% | activity, negative = cell killing [1, 7] 8.61% | outcome (astro)

COc1ccc(Cc2cnc(N)nc2N)cc1OC
inactive: outcome (UISO) | outcome (WaGa) | outcome (C33A) | outcome (CAOV3) | outcome (CASKI) | outcome (Es-2) | outcome (HeLa) | outcome (Hek293T) | outcome (JEG-3) | Potency (OV90) | outcome (PA-1) | outcome (Tov-21-G) | outcome (Tov112D) | activity, negative = cell killing [1, 4] 11% | activity, negative = cell killing [1, 5] -18.1% | activity, negative = cell killing [1, 7] -4.34% | outcome (astro)

CCCCCCCCCCCCCCCCC(C(=O)O)C(O)(CC(=O)O)C(=O)O (stereo unspecified)
inactive: outcome (UISO) | outcome (WaGa) | outcome (C33A) | outcome (CAOV3) | outcome (CASKI) | outcome (Es-2) | outcome (HeLa) | outcome (JEG-3) | Potency (OV90) | outcome (PA-1) | outcome (SKOV3) | outcome (Tov-21-G) | outcome (Tov112D) | activity, negative = cell killing [1, 4] -24.2% | activity, negative = cell killing [1, 5] -4.12% | activity, negative = cell killing [1, 6] -28.6% | activity, negative = cell killing [1, 7] -24.9%

O=C(O)COC(=O)Cc1ccccc1Nc1c(Cl)cccc1Cl
inactive: outcome (UISO) | outcome (WaGa) | outcome (C33A) | outcome (CAOV3) | outcome (CASKI) | outcome (Es-2) | outcome (HeLa) | outcome (Hek293T) | outcome (JEG-3) | Potency (OV90) | outcome (PA-1) | outcome (Tov-21-G) | outcome (Tov112D) | activity, negative = cell killing [1, 8] -2.19% | activity, negative = cell killing [1, 9] -12.4% | activity, negative = cell killing [1, 10] -4.64% | activity, negative = cell killing [1, 11] -12.9% | outcome (astro)

CC(=O)[C@@]1(O)CC[C@H]2[C@@H]3C[C@H](C)C4=CC(=O)C=C[C@]4(C)[C@@]3(F)[C@@H](O)C[C@@]21C
inactive: outcome (UISO) | outcome (WaGa) | outcome (C33A) | outcome (CAOV3) | outcome (CASKI) | outcome (Es-2) | outcome (HeLa) | outcome (Hek293T) | outcome (JEG-3) | Potency (OV90) | outcome (PA-1) | outcome (Tov-21-G) | outcome (Tov112D) | activity, negative = cell killing [1, 8] -10.6% | activity, negative = cell killing [1, 9] 4.4% | activity, negative = cell killing [1, 10] -1.22% | activity, negative = cell killing [1, 11] 13.1% | outcome (astro)

O=C1c2cccc(O)c2C(=O)c2c(O)cccc21
active: Potency ([1]; tumour line A) 11.2 µM
inactive: outcome (UISO) | outcome (WaGa) | outcome (C33A) | outcome (CAOV3) | outcome (CASKI) | outcome (Es-2) | outcome (HeLa) | outcome (Hek293T) | outcome (JEG-3) | Potency (OV90) | outcome (PA-1) | outcome (SKOV3) | outcome (Tov-21-G) | outcome (Tov112D) | activity, negative = cell killing [1, 7] -4.97% | outcome (astro) | max response [2] 4.48% | outcome [3]

COC(=O)c1ccccc1C(=O)c1ccc(OCCN2CCCCC2)cc1
active: Potency ([1]; tumour line A) 7.08 µM | Potency ([1]; tumour line C) 20.6 µM | Potency ([1]; tumour line D) 12.6 µM
inactive: outcome (UISO) | outcome (WaGa) | outcome (C33A) | outcome (CAOV3) | outcome (CASKI) | outcome (Es-2) | outcome (HeLa) | outcome (Hek293T) | outcome (PA-1) | outcome (Tov-21-G) | outcome (Tov112D) | activity, negative = cell killing [1, 4] -26.9%

Nc1ccc(S(=O)(=O)c2ccc(N)cc2)cc1
inactive: outcome (UISO) | outcome (WaGa) | outcome (C33A) | outcome (CAOV3) | outcome (CASKI) | outcome (Es-2) | outcome (HeLa) | outcome (Hek293T) | outcome (JEG-3) | Potency (OV90) | outcome (Tov-21-G) | outcome (Tov112D) | activity, negative = cell killing [1, 4] -14.4% | activity, negative = cell killing [1, 5] 8.15% | activity, negative = cell killing [1, 6] -30% | activity, negative = cell killing [1, 7] -8.46% | outcome (astro) | max response [2] -2.07% and 2.17% | outcome [3]

Cc1cc(-n2nc3ccc(Cl)cc3n2)c(O)c(C(C)(C)C)c1
inactive: outcome (UISO) | outcome (WaGa) | outcome (C33A) | outcome (CAOV3) | outcome (CASKI) | outcome (Es-2) | outcome (HeLa) | outcome (Hek293T) | outcome (JEG-3) | Potency (OV90) | outcome (PA-1) | outcome (SKOV3) | outcome (Tov-21-G) | outcome (Tov112D) | activity, negative = cell killing [1, 4] -1.32% | activity, negative = cell killing [1, 5] -14.3% | outcome (astro)
active: Potency ([1]; tumour line A) 7.94 µM

CC(CSC(=O)c1ccccc1)C(=O)N1C[C@@H](Sc2ccccc2)C[C@H]1C(=O)O (stereo partly specified)
inactive: outcome (UISO) | outcome (WaGa) | outcome (C33A) | outcome (CAOV3) | outcome (CASKI) | outcome (Es-2) | outcome (HeLa) | outcome (Hek293T) | outcome (JEG-3) | outcome (PA-1) | outcome (Tov-21-G) | outcome (Tov112D) | activity, negative = cell killing [1, 4] -5.59% | activity, negative = cell killing [1, 5] 5.1% | activity, negative = cell killing [1, 6] -20.1% | activity, negative = cell killing [1, 7] -14.7% | outcome (astro)

Cc1cc(NC(=O)C2=C(O)c3ccccc3S(=O)(=O)N2C)no1
inactive: outcome (UISO) | outcome (WaGa) | outcome (C33A) | outcome (CAOV3) | outcome (CASKI) | outcome (Es-2) | outcome (HeLa) | outcome (Hek293T) | outcome (JEG-3) | Potency (OV90) | outcome (PA-1) | outcome (SKOV3) | outcome (Tov-21-G) | outcome (Tov112D) | activity, negative = cell killing [1, 4] -5.07% | activity, negative = cell killing [1, 5] -8.1% | activity, negative = cell killing [1, 7] -15.1% | outcome (astro)
